Experimental data: PubChem BioAssay
Calls of active or inactive are those of the source. Unless noted, no rule for the calls is given here.

Legend:
[1] = tested on: Wnt5a (protein binding on small-molecule microarray); experiment: small molecules binding Wnt5a protein – biophysical, small-molecule microarray, 635/667 nm fluorescence, primary screen (AID 1142); conditions: 635 nm fluorescence, higher = more signal;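 also: fluorescence read at 667 nm with signal to noise per printed feature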
[2] = ATP-based viability of Huh7 replicon cells – cell-based, CellTiter-Glo luminescence, basal, 48 h, cytotoxicity control for HCV replication inhibitor project, primary screen (AID 1143); conditions: higher = more signal, called active from +8 up or from −8 down;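 also: Huh7 hepatoma cells carrying a hepatitis C replication reporter with no stimulus; test concentration not given here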
[3] = Pseudomonas biofilm growth suppression – PAO1 strain, BacTiter-Glo luminescence, LB-PBS, primary screen (AID 1144); conditions: P. aeruginosa PAO1 biofilm, 12 h, higher = more signal
[4] = basal CRE-LacZ reporter activity in PC12 – cell-based, unstimulated, primary screen (AID 1145); conditions: no forskolin, luminescence, 4.5 h, higher = more signal, called active from +8 up or from −8 down
[5] = forskolin-driven CRE-LacZ activity in PC12 – cell-based, CRE-LacZ reporter, forskolin-stimulated, primary screen (AID 1146); conditions: luminescence, 4.5 h, higher = more signal, called active from +8 up or from −8 down;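 also: PC12 cells with 6xCRE LacZ reporter stimulated by forskolin 10 µM; beta-galactosidase reporter signal reflecting CREB driven transcription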
[6] = biological target: Streptavidin (Streptomyces avidinii) (UniProt P22629); experiment: compounds binding control protein streptavidin – biophysical, small-molecule microarray, 635/667 nm fluorescence, artefact control for SMM compound annotation, primary screen (AID 1147); conditions: higher = more signal;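 also: signal reflects streptavidin binding to arrayed compounds as a control protein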
[7] = probe aInhba binding on compound microarray – biochemical, small-molecule microarray, 635/667 nm fluorescence, primary screen (AID 1148); conditions: higher = more signal;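 also: score merges 667nm spot fluorescence with signal-to-noise for antibody binding to printed compounds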
Torsin-1A (Homo sapiens) [8] = biological target: Torsin-1A (Homo sapiens) (UniProt O14656); experiment: TOR1A wild-type binding on microarray – cell lysate, small-molecule microarray, lysate, 635/667 nm, primary screen (AID 1149); conditions: COS7 hTOR1A-WT lysate, 635 nm fluorescence, higher = more signal
Torsin-1A (Homo sapiens) [9] = biological target: Torsin-1A (Homo sapiens) (UniProt O14656); experiment: torsin A mutant lysate binding on microarrays – cell lysate, small-molecule microarray, COS7 lysate, 635/667 nm fluorescence, primary screen (AID 1150); conditions: COS7 hTOR1A mutant lysate, 635 nm fluorescence, higher = more signal;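 also: score pools 667 nm emission and signal to noise measuring lysate protein binding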
[10] = tested on: Sonic hedgehog protein (Shh); experiment: Sonic hedgehog microarray binding compounds – biochemical, small-molecule microarray, 635/667 nm fluorescence, primary screen (AID 1151); conditions: 635 nm fluorescence, higher = more signal;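 also: Shh protein binding to compounds spotted on small-molecule microarray slides; score combines spot fluorescence intensity with signal-to-noise across triplicate slides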

Streptavidin (Streptomyces avidinii), sequence (P22629 whole entry, looked up): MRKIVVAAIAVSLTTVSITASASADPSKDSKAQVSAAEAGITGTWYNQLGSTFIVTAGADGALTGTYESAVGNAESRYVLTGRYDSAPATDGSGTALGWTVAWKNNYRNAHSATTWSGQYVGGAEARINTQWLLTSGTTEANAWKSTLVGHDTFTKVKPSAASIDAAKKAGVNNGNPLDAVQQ
Torsin-1A (Homo sapiens), sequence (O14656 whole entry, looked up): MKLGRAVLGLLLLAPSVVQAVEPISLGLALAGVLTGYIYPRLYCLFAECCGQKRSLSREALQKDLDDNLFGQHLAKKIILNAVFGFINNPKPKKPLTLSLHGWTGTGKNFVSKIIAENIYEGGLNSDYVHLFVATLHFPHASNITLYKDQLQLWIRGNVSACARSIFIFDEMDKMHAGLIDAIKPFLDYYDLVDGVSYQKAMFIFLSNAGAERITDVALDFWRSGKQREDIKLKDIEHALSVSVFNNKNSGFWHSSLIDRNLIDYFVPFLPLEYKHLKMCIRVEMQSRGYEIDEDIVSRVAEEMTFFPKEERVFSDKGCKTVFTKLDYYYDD

Row | SMILES | composite z-score [1] | z-score [2] | z-score [3] | z-score [4] | z-score [5] | composite z-score [6] | composite z-score [7] | composite z-score (Torsin-1A (Homo sapiens) [8]) | composite z-score (Torsin-1A (Homo sapiens) [9]) | composite z-score [10]
1 | O=C(NCCC[N+]1=CC=NC1c1ccccc1)N1CCCc2nc(-c3ccc(Br)cc3)ccc21 (stereo not given) | -0.215 | -2.49 (inactive) | 0.616 (inactive) | -0.888 (inactive) | -0.0384 (inactive) | 0.0054 | -0.118 | 0.291 | 0.405 | 0.322
2 | CC(C)[C@@H](OCc1ccccc1)[C@H](C)C=NO[C@H](C)c1cn([C@@H]2COC[C@H]2O)nn1 | 0.31 | -0.703 (inactive) | 1.28 (inactive) | 0.927 (inactive) | -0.379 (inactive) | 0.0286 | -0.0843 | 1.4 | 1.56 | 0.371
3 | CO[C@H]1COC(=O)[C@H](CCSC)NC(=O)CC=C[C@@H](C)[C@H](OC)COC(=O)[C@@H](OCc2ccccc2)C=C[C@@H]1C | 0.211 | -1.45 (inactive) | -0.128 (inactive) | -0.0638 (inactive) | 0.74 (inactive) | -0.0966 | -0.101 | 1.78 | 0.732 | 1.9
4 | O=C1[C@H]2[C@H]3[C@H](O)[C@H](O)CC(=NOC[C@@H](O)COCc4ccco4)[C@@H]3CC[C@H]2C(=O)N1c1cccc(Oc2ccccc2)c1 | -0.403 | -0.578 (inactive) | 0.626 (inactive) | -1.02 (inactive) | -0.009 (inactive) | 0.707 | -0.0986 | 0.419 | 0.94 | 0.537
5 | CC(=O)OC[C@H]1O[C@H](CC=NO[C@H](C)c2cn([C@@H]3COC[C@H]3O)nn2)C=C[C@@H]1OC(C)=O | 0.104 | -0.29 (inactive) | -0.745 (inactive) | -0.724 (inactive) | -0.538 (inactive) | 0.182 | -0.0494 | -0.0469 | -0.108 | 0.165
6 | CO[C@@H](C(C)C)[C@@H](C)C1OC(=O)CC1O (stereo not given in full) | -0.124 | 0.265 (inactive) | 0.446 (inactive) | -0.0673 (inactive) | -0.0208 (inactive) | -0.468 | -0.158 | -0.118 | -0.0794 | -0.595
7 | CC(=O)OC[C@H]1O[C@H](CC=NOCC[C@@H]2C=C[C@H](OC(C)=O)[C@@H](COC(C)=O)O2)C=C[C@@H]1OC(C)=O | 0.288 | 0.366 (inactive) | -0.358 (inactive) | 0.848 (inactive) | 1.4 (inactive) | 0.162 | -0.0471 | 1.06 | 1.05 | 0.654
8 | CCOC(=O)[C@H](Cc1ccccc1)NC(=O)CCC1CC(OC(=O)NCc2cccc3ccccc23)CC2(CCCC(COC(=O)NCCc3ccccc3OC)O2)O1 (stereo not given in full) | 0.201 | -0.534 (inactive) | 0.0213 (inactive) | 0.104 (inactive) | -0.745 (inactive) | 0.486 | -0.0552 | 0.265 | 0.0946 | 1.1
9 | COC(=O)[C@H](C)NC(=O)CCC1CC(OC(=O)NCc2cccc3ccccc23)CC2(CCCC(COC(=O)NCCOc3ccccc3)O2)O1 (stereo not given in full) | 0.029 | -2.56 (inactive) | 0.0153 (inactive) | -0.709 (inactive) | 0.222 (inactive) | 0.688 | -0.025 | 0.182 | -0.13 | 0.334
10 | COC(=O)[C@H](Cc1ccccc1)NC(=O)[C@@H](C)CO | 0.276 | -2.36 (inactive) | -1.61 (inactive) | -0.0684 (inactive) | 0.563 (inactive) | 0.311 | 0.284 | 0.0847 | 0.0866 | 0.643
11 | Cc1ccc2[nH]c3nc(CCCn4ccnc4-c4ccccc4)nnc3c2c1 | 0.181 | -0.317 (inactive) | 0.892 (inactive) | -0.435 (inactive) | -0.815 (inactive) | 0.857 | 0.157 | 0.443 | 0.807 | 1.18
12 | CC(CCN1CCc2nc(-c3ccccc3)c(-c3ccccc3)cc2C1)=NOC(C)CN1CCCc2nc(C)c(C)cc21 (stereo not given) | 0.281 | -1.33 (inactive) | 0.25 (inactive) | 0.894 (inactive) | -0.0977 (inactive) | 0.808 | 0.0785 | 0.373 | 0.432 | 0.667
13 | O=C1C=C[C@@H](O)[C@@H]2[C@@H]3C(=O)N(Cc4ccccc4)C(=O)[C@@H]3CC[C@@H]12 | -0.0088 | -0.122 (inactive) | -0.158 (inactive) | -0.566 (inactive) | -0.768 (inactive) | 0.222 | -0.128 | 0.418 | 0.376 | 0.632
14 | CC(C)(C)N1C(=O)[C@H]2[C@H]3[C@H](O)[C@H](O)CC(=NOC[C@@H](O)COCc4ccco4)[C@H]3CC[C@H]2C1=O | -0.0267 | 0.186 (inactive) | -0.486 (inactive) | 0.701 (inactive) | -0.113 (inactive) | 0.422 | -0.0279 | 0.506 | 0.465 | -0.0386
15 | COC(=O)[C@H](C)NC(=O)CCC1CC(OC(=O)NCCc2ccc(F)cc2)CC2(CCCC(COC(=O)NCCOc3ccccc3)O2)O1 (stereo not given in full) | 0.399 | -0.471 (inactive) | 0.706 (inactive) | -0.0755 (inactive) | -0.501 (inactive) | 0.56 | -0.0059 | 0.37 | 0.379 | 1.46
